Pf growth 96h: P. falciparum growth inhibition at 96 hour, primary screen for plastid delayed-death inhibitors. Potency, µM (doses to about 28.7 µM), usual class: inhibitors. actives 6.9% (n = 320,000). P. falciparum luciferase reporter growth, 96 h
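Cell-based qHTS: luciferase-tagged P. falciparum in erythrocytes (2% hematocrit, 0.05% parasitemia final) incubated with compounds for 96 hours, 37 C, 5% CO2; luciferase detection reagent then added and luminescence measured.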
Shiga inhibitor: blocks Shiga toxin action in Vero cells; inhibition, % at 38.7 µM; actives 9.2% (n = 290,000); Vero cells, Shiga toxin protein synthesis inhibition reporter; AID 2315; in the data active = inhibition mostly above about 28%, no sharp cut-off; inactive = mostly below about 43%
Pf growth 48h: inhibits P. falciparum growth in the first generation, 48 h; P. falciparum luciferase growth in erythrocytes, 48 h; Potency, µM (highest dose often 28.7 µM), actives largely listed as inhibitors; actives 5.9% (n = 310,000); AID 504832
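Luciferase-expressing parasites in RBCs, 2% Hct / 0.1% parasitemia final; RPMI 1640 + 0.5% Albumax; 37 C, 5% CO2, one generation; luminescence read-out, lower signal = inhibition.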
Cycloheximide cs: counter-screen for Shiga toxin inhibitors: cycloheximide protein synthesis inhibition; cell reporter, cycloheximide protein synthesis inhibition counterscreen; actives 12% (n = 300,000); max response, %; in the data active = max response mostly above about 13%, no sharp cut-off; inactive = mostly below about 14%; note: read at 38.3 µM for the half of the compounds with a filed dose
Of the large screens only hits and unclear results are named; the others gave an inactive call; ! = a repeat was not active. Sampled rows, rich in hits. Any-hit rate of the full collection: about 21%. Unless noted, calls come from the whole dose curve; as a rule, active = well fitted inhibition curve with a large enough effect; inconclusive = small, poorly fitted or top-dose-only effect, or another doubt; inactive = no such curve, though single readings can be large or run the other way.

COc1ccc(S(=O)(=O)N2CCOCC2)cc1NC(=O)CCNC(=O)c1ccc([N+](=O)[O-])cc1	Pf growth 96h inconclusive (no result: Shiga inhibitor, Cycloheximide cs)
Cc1sc2nc3c4ccccc4c(NCc4ccco4)nn3c(=O)c2c1C	Pf growth 96h 5.9µM, Shiga inhibitor 135, Cycloheximide cs 73
COc1cccc(C(c2sc3nc(C)nn3c2O)N2CCN(c3ccccc3F)CC2)c1 (stereo not drawn)	Pf growth 96h inconclusive, Pf growth 48h inconclusive
COc1ccc(C)cc1NC(=O)C1COc2ccccc2O1 (stereo not drawn)	Pf growth 96h inconclusive, Shiga inhibitor 103.4, Cycloheximide cs 37.6
O=C(OCc1c(Cl)cccc1Cl)c1ccncc1	Pf growth 96h 11.7µM, Pf growth 48h inconclusive
Cc1ccc(OCC(O)Cn2c(=N)n(CCN3CCCCC3)c3ccccc32)cc1 (stereo not drawn)	Pf growth 48h 3.7µM
c1ccc2c(c1)oc1c(NCC3CCCO3)ncnc12 (stereo not drawn)	Shiga inhibitor 54, Cycloheximide cs 34
CNC(=O)c1csc(-c2ccncc2)n1	none
Cc1nc(NCc2ccco2)c2c(C)c(C)sc2n1	none (no result: Pf growth 96h)
O=C(NNC(=O)C1CC(c2cccnc2)=NO1)Nc1cccc(F)c1 (stereo not drawn)	none
Cc1ccc(C)c(-n2nnnc2Sc2nc([N+](=O)[O-])nn2C)c1	Pf growth 48h inconclusive
COc1ccc(CNC(=O)CN(Cc2ccccc2F)C(=O)c2csnn2)cc1	none
O=c1[nH]c2ccccc2cc1CN(Cc1cccnc1)S(=O)(=O)c1ccc(Cl)cc1	Pf growth 96h inconclusive, Pf growth 48h inconclusive
COc1cc(/C=N/NC(=O)c2ccncc2)ccc1OC(=O)c1ccccc1Cl	none
CCOc1ccccc1C(=O)NC1CCNCC1	Pf growth 96h 13.1µM (no result: Shiga inhibitor)
Cc1cc(C)n(-c2ccc(C(=O)NC3CCCCC3)cc2)n1	Shiga inhibitor 40
Cc1ccc(OCC(=O)Nc2ccc3c(c2)C(=O)NC3=O)cc1	Pf growth 96h inconclusive
O=C(N/N=C/c1ccc(Cl)cc1Cl)c1cccc(N2CCCC2=O)c1	Pf growth 48h inconclusive, Cycloheximide cs 15.8
CC(=O)Nc1ccc(S(=O)(=O)N(C)CC(=O)N/N=C/c2cccc(O)c2)cc1	none
CN(C)c1ccc(/C=N/NC(=O)CN2CCCCC2)cc1Br	none (no result: Shiga inhibitor)
CCc1cc2c(=O)n(-c3ccc(Br)cc3)cnc2s1	Cycloheximide cs 16.3 (no result: Pf growth 96h)
CCCn1cnc2cc(NCc3ccccc3O)ccc21	Pf growth 96h inconclusive, Shiga inhibitor 113, Cycloheximide cs 39
CC1(C)Cc2c(cnn2-c2cccc(F)c2)C(NC(=O)c2ccc[n+]([O-])c2)C1 (stereo not drawn)	none
COc1ccc(-c2cc(C(F)(F)F)n3nc(C(=O)NCCN4CCOCC4)cc3n2)cc1	Pf growth 48h inconclusive
O=C(NCCOC(=O)c1ccc(S(=O)(=O)N2CCOCC2)cc1)c1cccnc1	Pf growth 96h 2.33µM
COc1ccc(OCc2cc(C(=O)N(C)C(C)c3ccon3)no2)c(Cl)c1 (stereo not drawn)	Pf growth 96h inconclusive, Shiga inhibitor 73, Cycloheximide cs 34
COc1cc(-c2oc3cc(O)cc(O)c3c(=O)c2O)ccc1O	Shiga inhibitor 48.7, Cycloheximide cs 48.4! (no result: Pf growth 96h, Pf growth 48h)
c1ccc2oc(SCc3nc4ccccc4s3)nc2c1	Shiga inhibitor active, Cycloheximide cs 43
CC(=O)c1sc(NC(=O)c2c(F)cccc2F)nc1C	none (no result: Pf growth 96h)
CNc1nc(C)c(C(=O)OCc2ccccc2)s1	Shiga inhibitor 93.3, Cycloheximide cs 29.0
CN(CC(=O)Nc1ccc(F)cc1)C(=O)Cn1nnc(-c2ccccc2)n1	Pf growth 96h inconclusive
CCOc1ccc(NC(=O)CN(C)C(=O)CN2C(=O)c3ccc([N+](=O)[O-])cc3C2=O)cc1OCC	none (no result: Shiga inhibitor, Cycloheximide cs)
c1ccc(-c2nc3ccccn3c2NC2CCCC2)nc1	Pf growth 48h 10µM
COc1cc(NC(=S)NN2CCN(C)CC2)cc(OC)c1OC	none
OCCNc1ncnc2c1ncn2Cc1ccccc1	none
CCOC(=O)N1CCN(C(=O)CSc2ccc(-c3ccc(OC)cc3)nn2)CC1	Pf growth 96h inconclusive, Pf growth 48h inconclusive
CCCCC(=O)N1CCCC(c2nc3c(nnn3Cc3cc(C)ccc3C)c(=O)[nH]2)C1 (stereo not drawn)	Pf growth 96h inconclusive, Pf growth 48h 8.3µM
Cc1cccc(N(C(=O)c2nsc(Cl)c2Cl)C(C(=O)NC2CCCC2)c2ccc(O)cc2)c1C (stereo not drawn)	Pf growth 96h inconclusive, Pf growth 48h 7.4µM
COc1ccc(C2CC(c3ccccc3)=NN2C(=O)CSc2ncccn2)cc1 (stereo not drawn)	Pf growth 96h inconclusive, Pf growth 48h inconclusive
CCOC(=O)c1ccc(NC(=O)CC2SCCNC2=O)cc1 (stereo not drawn)	Shiga inhibitor 96, Cycloheximide cs 38
COC1C(C)=C(C)C(=O)N1Cc1ccc(F)cc1 (stereo not drawn)	Pf growth 48h inconclusive
Cc1cc(C)nc(-n2nc(C)cc2NC(=O)c2cccc(S(=O)(=O)N3CCCCC3)c2)n1	Pf growth 96h inconclusive, Pf growth 48h inconclusive
CCOc1ccc(S(=O)(=O)NNS(=O)(=O)c2ccc(C)cc2C)cc1	none
COCCC(=O)N1CCC(Oc2ccc(C(=O)N(C)C(C)c3ccon3)cc2)CC1 (stereo not drawn)	Pf growth 96h inconclusive
CC1(C)Cc2nc3nc(SCC(=O)NCCc4ccccc4)n(-c4ccccc4)c(=O)c3cc2CO1	Pf growth 96h 4.1µM, Pf growth 48h inconclusive
CCOc1ccccc1NC(=O)C1CCN(C(=O)C2CC(=O)N(c3ccc(C)cc3)C2)CC1 (stereo not drawn)	Pf growth 96h inconclusive
CCNC(=O)COC(=O)c1cc(-c2ccc(OC)cc2)nc2ccccc12	none
COc1cc2c(cc1OC)CN(C(=O)c1ccncc1)CC2	none (no result: Pf growth 48h)
Cc1[nH]c2ccccc2c1/C=N/Nc1nc2ccccc2[nH]1	Shiga inhibitor 112, Pf growth 48h inconclusive, Cycloheximide cs 43
COc1ccc(C)cc1NC(=O)c1ccc2c(SCC(=O)O)c3c(nc2c1)CCCC3	Pf growth 96h 8.3µM, Pf growth 48h inconclusive
COc1ccc(-c2nc3ccccn3c2NC2CCCCC2)cc1SC1CCCCC1	Pf growth 96h inconclusive, Pf growth 48h 12µM (no result: Shiga inhibitor, Cycloheximide cs)
Nc1nc(SCc2ccccc2Cl)ns1	Shiga inhibitor 58, Cycloheximide cs 17
CCOCCCN(Cc1ccco1)C(=O)c1cc2c(=O)[nH]c3ccc(C)cc3c2s1	none (no result: Pf growth 48h)
CCCN1CCC(=O)N([C@H](CSc2ccc(OC)cc2)Cc2ccccc2)CC1	Pf growth 96h 2.9µM, Pf growth 48h 10µM
Cc1ccc(N(C)/N=C/c2ccc(Cl)cc2Cl)nn1	Cycloheximide cs 16
CCC/C(=N\NC(=O)c1csc(C)c1C)c1cccs1	Shiga inhibitor 84, Cycloheximide cs 36 (no result: Pf growth 96h)
COc1ccccc1-c1nnc(SCC(=O)c2ccc(C3CCCCC3)cc2)n1Cc1ccco1	Pf growth 48h inconclusive (no result: Pf growth 96h)
Nn1cnnc1SCC(=O)Nc1ccc(C2CCCCC2)cc1	Shiga inhibitor 80.9, Cycloheximide cs 50.3
NS(=O)(=O)c1ccc(CCNC(=O)c2ccc3nc4ccc(Cl)cc4c(=O)n3c2)cc1	Pf growth 48h 12µM
Cc1nc(NC(=O)c2ccccc2)sc1-c1csc(NCCc2ccccc2)n1	Pf growth 96h 4.1µM (no result: Pf growth 48h)
